Ten compounds from PubChem BioAssay (NCATS) can be followed below.

Several values for one entry are separate records, joined by “and”; a condition that tells them apart may be missing. Equal entries are not always repeated. Unmarked numbers belong to inactive results. Inconclusive results are not listed. Activity calls are given as the source filed them. Unless noted, the call rests on the fitted dose curve; in most records, active means well fitted curve in the direction sought with a large enough effect; inconclusive means small, poorly fitted or top-dose-only effect, or another doubt; inactive means no such curve, though single readings can be large; an effect the other way counts as inactive or inconclusive.

The subject of one assay is CASKI. Kind of assay: Primary qHTS to identify gynecologic anti-cancer compounds using libraries of approved drugs and bioactive compounds (AID 1345084). Further: nearly all actives have a fitted effect of over 55% in size. Further: potency means the concentration at half of the fitted maximal effect. Particulars: Gynecologic cancer cell panel viability, ATPlite luminescence, 48 h; series mostly up to 57.5 µM. The method in brief: (§1)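 Cells, 1,000 per well, were allowed to settle for 16 h at 37 C before compound addition. Five concentrations were tested for 48 h, and viability was read by ATPlite luminescence after 15 min at room temperature.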

The next assay deals with Es-2. Described as above. Particulars: Gynecologic cancer cell panel viability, ATPlite luminescence, 48 h; series mostly up to 57.5 µM. The method in brief: as §1
The test system of another assay is HeLa. Described as above. Particulars: Gynecologic cancer cell panel viability, ATPlite luminescence, 48 h; series mostly up to 57.5 µM. The gist of the method: as §1
Another assay deals with Hek293T. The assay is described as above. Conditions: Gynecologic cancer cell panel viability, ATPlite luminescence, 48 h, control line for the selectivity index; series mostly up to 57.5 µM. The gist of the method: as §1
The next assay has as its system JEG-3. The description is as above. Particulars: Gynecologic cancer cell panel viability, ATPlite luminescence, 48 h; series mostly up to 57.5 µM. The method in brief: as §1
Another assay has as its system SKOV3. The assay is described as above. Particulars: Gynecologic cancer cell panel viability, ATPlite luminescence, 48 h; series mostly up to 57.5 µM. The method in brief: as §1
The next assay concerns Tov-21-G. The description is as above. Conditions: Gynecologic cancer cell panel viability, ATPlite luminescence, 48 h; series mostly up to 57.5 µM. The method in brief: as §1
A further assay concerns Tov112D. Described as above. Particulars: Gynecologic cancer cell panel viability, ATPlite luminescence, 48 h; series mostly up to 57.5 µM. The method in brief: as §1
The nature of assay [1]: Drug repurposing screens with cells derived from glioblastoma tumor samples (AID 1345199). Further: nearly all actives have a fitted effect of over 40% in size. Further: potency means the concentration at half of the fitted maximal effect. On activity, negative = cell killing: on the % scale 0 is the no-effect control and ±100 the full control effect. Conditions: GBM patient neurospheres viability, ATP luminescence, 48 h. The gist of the method:
(§2)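 Primary testing used CD133+ neurospheres from four GBM patients, seven concentrations, 48 h exposure and ATP-based viability; confirmation added three slower-growing patient lines.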

In another assay the test system is astro. The description is as above. Conditions: viability, ATP luminescence, 48 h; series mostly up to 45.9 µM. The gist of the method:
as §2

Assay [2] deals with Nuclear receptor subfamily 1 group I member 2 (Rattus norvegicus) (UniProt Q9R1A7). As to the kind of experiment: qHTS assay for small molecule activators of the rat pregnane X receptor (rPXR) signaling pathway (AID 651751; call rule not given here; further: 0% is about no effect). Conditions: rPXR reporter cells, luciferase (One-Glo), 24 h.
Sequence of Nuclear receptor subfamily 1 group I member 2 (Rattus norvegicus) (Q9R1A7 whole entry, looked up): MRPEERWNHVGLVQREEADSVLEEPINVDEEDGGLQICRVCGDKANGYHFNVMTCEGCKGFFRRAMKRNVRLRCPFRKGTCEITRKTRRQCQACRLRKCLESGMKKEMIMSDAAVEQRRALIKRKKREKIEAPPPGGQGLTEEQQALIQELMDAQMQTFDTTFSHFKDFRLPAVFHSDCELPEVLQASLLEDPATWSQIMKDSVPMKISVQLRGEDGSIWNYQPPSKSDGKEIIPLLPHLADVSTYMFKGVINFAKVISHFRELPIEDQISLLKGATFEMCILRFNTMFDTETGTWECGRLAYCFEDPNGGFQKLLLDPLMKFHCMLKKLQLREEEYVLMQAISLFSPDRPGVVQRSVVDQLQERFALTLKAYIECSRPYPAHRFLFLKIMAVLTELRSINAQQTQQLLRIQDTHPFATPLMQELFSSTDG
A further assay relates to PA-1. As to the kind of experiment: Primary qHTS to identify gynecologic anti-cancer compounds using libraries of approved drugs and bioactive compounds (AID 1345084). Further: nearly all actives have a fitted effect of over 55% in size. Further: potency means the concentration at half of the fitted maximal effect. Particulars: Gynecologic cancer cell panel viability, ATPlite luminescence, 48 h; series mostly up to 57.5 µM. The gist of the method: as §1
The next assay relates to OV90. The description is as above. Particulars: Gynecologic cancer cell panel viability, ATPlite luminescence, 48 h; series mostly up to 57.5 µM. The gist of the method:
as §1

A short description of assay [3]: qHTS assay for small molecule activators of the human pregnane X receptor (PXR) signaling pathway (AID 720659; call rule not given here; further: 0% is about no effect).
A short description of assay [4]: qHTS assay to identify inhibitors of the type 1 interferon - major histocompatibility complex class I in skeletal muscle: Counter screen cell viability and HiBit confirmation (AID 1347412). Further: potency means the concentration at half of the fitted maximal effect; nearly all actives have a fitted effect of over 60% in size. Particulars: iHSKM muscle cells + IFN-b, HiBiT or CellTiter-Glo, 24 h; Potency: HiBiT; Viability, at 45.9 µM (top of the series). The gist of the method:
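HLA-B*08:01–HiBiT knock-in immortalized human myoblasts (C25cl48) stimulated with 4.0 ng/ml human IFN-beta and dosed with compound in a 12-point 1:3 titration (top final 46 uM). After 24 hrs at 37 C, HiBiT lytic luminescence or CellTiter Glo ATP read out.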

[5] abbreviates: at 45.9 µM (top of the series), tumour line B.
[6] abbreviates: at 45.9 µM (top of the series), tumour line D.
The mark [7] stands for this setting: at 46.1 µM (top of the series), tumour line C.

With `CC(C)NCC(O)c1ccc(O)c(O)c1` (configuration not stated), the Potency entry in the assay with CASKI, in the assay on Es-2, with HeLa, in the assay with Hek293T, in the assay with JEG-3 and in the assay on SKOV3 was “inactive” each time. The Potency entry in the assay on Tov-21-G, with Tov112D and in the assay with astro was “inactive” in each case. Moreover, the activity, negative = cell killing is -7.24% in assay [1] (setting [5]), 4.85% in assay [1] (setting [6]) and 7.09% in assay [1] (setting [7]). For the same compound, the max response in assay [2] was -3.83% and 3.86%.

For the compound `CCCNCC(O)COc1ccccc1C(=O)CCc1ccccc1` (configuration not stated), the Potency entry in the assay on CASKI, in the assay with Es-2, in the assay on HeLa, with Hek293T, in the assay on JEG-3 and in the assay on PA-1 was “inactive” each time. The Potency entry in the assay on Tov-21-G, with Tov112D and in the assay on astro was “inactive” each time. Besides, the activity, negative = cell killing in assay [1] (setting [7]) was 27.1%. Besides, in [1] (tumour line A), the Potency was 7.08 µM (active).

In the case of `O=c1c(O)c(-c2ccc(O)c(O)c2)oc2cc(O)cc(O)c12`, the Potency entry in the assay with CASKI, with Es-2, in the assay on Hek293T, in the assay on JEG-3, in the assay on SKOV3 and in the assay with Tov-21-G was “inactive” in each case. The Potency with HeLa was 15.8 µM (active).

For the compound `CN1CCN(C2=Nc3cc(Cl)ccc3Nc3ccccc32)CC1`, the Potency result in the assay with CASKI, with Es-2, with HeLa, with Hek293T, in the assay with JEG-3 and in the assay with Tov-21-G was “inactive” in each case. In the assay on Tov112D, the Potency result is “inactive”. The Potency with SKOV3 is 31.6 µM (active); in assay [1] (tumour line A), 11.2 µM (active); in assay [1] (tumour line D), 35.5 µM (active). Further, in assay [1] (setting [7]), the activity, negative = cell killing is 1.71%.

Regarding `CN1CCN(CCCN2c3ccccc3Sc3ccc(Cl)cc32)CC1`, the Potency result in the assay on CASKI, with Es-2, with HeLa, in the assay with Hek293T, in the assay with JEG-3 and in the assay with SKOV3 was “inactive” throughout. Further, the Potency entry in the assay with Tov-21-G and in the assay on Tov112D was “inactive” throughout. Also, in the assay on astro, the Potency is 20 µM (active).

As to `C[C@H]1c2cccc(O)c2C(O)=C2C(=O)[C@]3(O)C(O)=C(C(N)=O)C(=O)[C@@H](N(C)C)[C@@H]3[C@@H](O)[C@@H]21`, the Potency result in the assay on Es-2, in the assay on HeLa, with Hek293T, in the assay on JEG-3, in the assay on OV90 and with PA-1 was “inactive” each time. Besides, the Potency result with SKOV3, in the assay with Tov-21-G, with Tov112D and with astro was “inactive” in each case. Further, the activity, negative = cell killing in [1] (setting [5]) is -22.1%; in [1] (setting [6]), -13%.

`COc1cc2nc(N3CCN(C(=O)c4ccco4)CC3)nc(N)c2cc1OC`: the Potency result in the assay on CASKI, with HeLa and in the assay on Tov112D was “inactive” throughout. The Potency in the assay on astro was 25.1 µM (active).

For `OCCN(CCO)c1nc(N2CCCCC2)c2nc(N(CCO)CCO)nc(N3CCCCC3)c2n1`, the Potency entry with CASKI, in the assay with Es-2, in the assay on Hek293T, with JEG-3, in the assay on PA-1 and with SKOV3 was “inactive” in each case. In addition, the Potency result in the assay with Tov-21-G, in the assay on Tov112D and with astro was “inactive” each time. Further, the activity, negative = cell killing in assay [1] (setting [5]) was -2.66%; in assay [1] (setting [6]) it was -18.5%; in [1] (at 46 µM (top of the series), tumour line A), -9.97%; in assay [1] (setting [7]) it was 1.47%.

Regarding `C[C@](N)(Cc1ccc(O)c(O)c1)C(=O)O`, the Potency result in the assay with CASKI, in the assay on Es-2, with HeLa, in the assay on Hek293T, in the assay on OV90 and in the assay with PA-1 was “inactive” in each case. Moreover, the Potency entry in the assay on SKOV3, in the assay on Tov-21-G, in the assay on Tov112D and in the assay with astro was “inactive” throughout. For the same compound, the activity, negative = cell killing is -10.5% in [1] (setting [5]), -4.46% in [1] (setting [6]) and 1.22% in assay [1] (setting [7]). For the same compound, the max response in assay [2] was -1.2%. Also, the result in assay [3] was inactive.

Consider `O=C1c2c(O)ccc(O)c2C(=O)c2c(NCCNCCO)ccc(NCCNCCO)c21`, for which the Potency in the assay with CASKI is 2.82 µM (active); with HeLa, 15.8 µM (active); in the assay on Hek293T, 10 µM (active); in the assay on JEG-3, 11.2 µM (active); with OV90, 28.2 µM (active); in the assay with Tov-21-G, 28.2 µM (active). Also, the Potency is 3.98 µM (active) in [1] (tumour line A); 8.91 µM (active) in [1] (tumour line B); 5.62 µM (active) in assay [1] (tumour line D); 5.01 µM (active) in the assay with astro; 1.76 µM (active) in assay [4]. In addition, in assay [1] (at 20 µM (top of the series), tumour line C), the activity, negative = cell killing was -23.1%.
